Measurements: the supplement of paper PMC4466140

Tests used:
Assay in all cases: SPOT peptide array binding signal intensity (averaged, normalized) (arbitrary units (background-subtracted, floor 0; scale differs between SH3 domains)); higher = stronger binding of the SH3 domain to the peptide
AgAbp1 = biological target: AgAbp1
Method in brief: (§1)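 Binding signal is given in arbitrary units that differ between domains and is the normalized, background-subtracted spot intensity averaged across replicates. Each GST-SH3 fusion from one of four yeast species was made in E. coli BL21(DE3), purified on glutathione Sepharose and incubated at 10 μg/ml overnight at 4°C on cellulose-bound synthetic 15-mer peptides in which cysteines were replaced by serines. Detection used anti-GST antibody, an HRP anti-mouse secondary and luminol, followed by imaging and Genespotter quantification.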

AgBbc1 = biological target: AgBbc1
Method in brief: as §1

AgBem1-D1 = biological target: AgBem1-D1
Method in brief: as §1

AgBzz1-D1 = biological target: AgBzz1-D1
Method in brief: as §1

AgBzz1-D2 = biological target: AgBzz1-D2
Method in brief: as §1

AgCyk3 = biological target: AgCyk3
Method in brief: as §1

AgFus1 = biological target: AgFus1
Method in brief: as §1

AgHof1 = biological target: AgHof1
Method in brief: as §1

AgHse1 = biological target: AgHse1
Method in brief: as §1

AgLsb1 = biological target: AgLsb1
Method in brief: as §1

AgLsb4 = biological target: AgLsb4
Method in brief: as §1

AgMyo5 = biological target: AgMyo5
Method in brief: as §1

AgNbp2 = biological target: AgNbp2
Method in brief: as §1

AgRvs167 = biological target: AgRvs167
Method in brief: as §1

AgSho1 = biological target: AgSho1
Method in brief: as §1

AgSla1-D1-D2 = biological target: AgSla1-D1-D2
Method in brief: as §1

AgSla1-D3 = biological target: AgSla1-D3
Method in brief: as §1

CaAbp1-D1 = biological target: CaAbp1-D1
Method in brief: as §1

CaAbp1-D2 = biological target: CaAbp1-D2
Method in brief: as §1

CaBbc1 = biological target: CaBbc1
Method in brief: as §1

CaBem1-D1 = biological target: CaBem1-D1
Method in brief: as §1

CaBzz1-D1 = biological target: CaBzz1-D1
Method in brief: as §1

CaBzz1-D2 = biological target: CaBzz1-D2
Method in brief: as §1

CaCyk3 = biological target: CaCyk3
Method in brief: as §1

CaFus1 = biological target: CaFus1
Method in brief: as §1

CaHof1 = biological target: CaHof1
Method in brief: as §1

CaHse1 = biological target: CaHse1
Method in brief: as §1

CaLsb1 = biological target: CaLsb1
Method in brief: as §1

CaLsb4 = biological target: CaLsb4
Method in brief: as §1

CaMyo5 = biological target: CaMyo5
Method in brief: as §1

CaNbp2 = biological target: CaNbp2
Method in brief: as §1

CaRvs167 = biological target: CaRvs167
Method in brief: as §1

CaRvs167-3 = biological target: CaRvs167-3
Method in brief: as §1

CaSho1 = biological target: CaSho1
Method in brief: as §1

CaSla1-D1-D2 = biological target: CaSla1-D1-D2
Method in brief: as §1

CaSla1-D3 = biological target: CaSla1-D3
Method in brief: as §1

ScAbp1 = biological target: ScAbp1
Method in brief: as §1

ScBbc1 = biological target: ScBbc1
Method in brief: as §1

ScBem1-D1 = biological target: ScBem1-D1
Method in brief: as §1

ScBzz1-D1 = biological target: ScBzz1-D1
Method in brief: as §1

ScBzz1-D2 = biological target: ScBzz1-D2
Method in brief: as §1

ScCyk3 = biological target: ScCyk3
Method in brief: as §1

ScFus1 = biological target: ScFus1
Method in brief: as §1

ScHof1 = biological target: ScHof1
Method in brief: as §1

ScHse1 = biological target: ScHse1
Method in brief: as §1

ScLsb1 = biological target: ScLsb1
Method in brief: as §1

ScLsb2 = biological target: ScLsb2
Method in brief: as §1

ScLsb3 = biological target: ScLsb3
Method in brief: as §1

ScLsb4 = biological target: ScLsb4
Method in brief: as §1

ScMyo3 = biological target: ScMyo3
Method in brief: as §1

ScMyo5 = biological target: ScMyo5
Method in brief: as §1

ScNbp2 = biological target: ScNbp2
Method in brief: as §1

ScPex13 = biological target: ScPex13
Method in brief: as §1

ScRvs167 = biological target: ScRvs167
Method in brief: as §1

ScSho1 = biological target: ScSho1
Method in brief: as §1

ScSla1-D1-D2 = biological target: ScSla1-D1-D2
Method in brief: as §1

ScSla1-D3 = biological target: ScSla1-D3
Method in brief: as §1

SpAbp1-D1 = biological target: SpAbp1-D1
Method in brief: as §1

SpBbc1 = biological target: SpBbc1
Method in brief: as §1

SpBzz1-D1 = biological target: SpBzz1-D1
Method in brief: as §1

SpBzz1-D2 = biological target: SpBzz1-D2
Method in brief: as §1

SpCyk3 = biological target: SpCyk3
Method in brief: as §1

SpHof1 = biological target: SpHof1
Method in brief: as §1

SpHof1-2 = biological target: SpHof1-2
Method in brief: as §1

SpHof1-3 = biological target: SpHof1-3
Method in brief: as §1

SpHse1 = biological target: SpHse1
Method in brief: as §1

SpLsb1 = biological target: SpLsb1
Method in brief: as §1

SpLsb4 = biological target: SpLsb4
Method in brief: as §1

SpMyo1 = biological target: SpMyo1
Method in brief: as §1

SpNbp2 = biological target: SpNbp2
Method in brief: as §1

SpPex13 = biological target: SpPex13
Method in brief: as §1

SpRvs167 = biological target: SpRvs167
Method in brief: as §1

SpSla1-D1-D2 = biological target: SpSla1-D1-D2
Method in brief: as §1

SpSla1-D3 = biological target: SpSla1-D3
Method in brief: as §1

B1: unnamed (peptide)
chain: QGYPRQPQRPQRYHP
AgAbp1
  SPOT peptide array binding signal intensity: 15.5
AgBbc1
  SPOT peptide array binding signal intensity: 187
AgBem1-D1
  SPOT peptide array binding signal intensity: ≤ 0
AgBzz1-D1
  SPOT peptide array binding signal intensity: 8
AgBzz1-D2
  SPOT peptide array binding signal intensity: 22.5
AgCyk3
  SPOT peptide array binding signal intensity: ≤ 0
AgFus1
  SPOT peptide array binding signal intensity: ≤ 0
AgHof1
  SPOT peptide array binding signal intensity: 0.5
AgHse1
  SPOT peptide array binding signal intensity: 17.5
AgLsb1
  SPOT peptide array binding signal intensity: ≤ 0
AgLsb4
  SPOT peptide array binding signal intensity: 47
AgMyo5
  SPOT peptide array binding signal intensity: ≤ 0
AgNbp2
  SPOT peptide array binding signal intensity: ≤ 0
AgRvs167
  SPOT peptide array binding signal intensity: 0.333
AgSho1
  SPOT peptide array binding signal intensity: ≤ 0
AgSla1-D1-D2
  SPOT peptide array binding signal intensity: 2
AgSla1-D3
  SPOT peptide array binding signal intensity: ≤ 0
CaAbp1-D1
  SPOT peptide array binding signal intensity: 25.5
CaAbp1-D2
  SPOT peptide array binding signal intensity: 11
CaBbc1
  SPOT peptide array binding signal intensity: 329
CaBem1-D1
  SPOT peptide array binding signal intensity: 15
CaBzz1-D1
  SPOT peptide array binding signal intensity: 144
CaBzz1-D2
  SPOT peptide array binding signal intensity: 32.5
CaCyk3
  SPOT peptide array binding signal intensity: 13
CaFus1
  SPOT peptide array binding signal intensity: ≤ 0
CaHof1
  SPOT peptide array binding signal intensity: ≤ 0
CaHse1
  SPOT peptide array binding signal intensity: ≤ 0
CaLsb1
  SPOT peptide array binding signal intensity: ≤ 0
CaLsb4
  SPOT peptide array binding signal intensity: 1180
CaMyo5
  SPOT peptide array binding signal intensity: ≤ 0
CaNbp2
  SPOT peptide array binding signal intensity: ≤ 0
CaRvs167
  SPOT peptide array binding signal intensity: 2.5
CaRvs167-3
  SPOT peptide array binding signal intensity: ≤ 0
CaSho1
  SPOT peptide array binding signal intensity: 12.5
CaSla1-D1-D2
  SPOT peptide array binding signal intensity: ≤ 0
CaSla1-D3
  SPOT peptide array binding signal intensity: ≤ 0
ScAbp1
  SPOT peptide array binding signal intensity: 10
ScBbc1
  SPOT peptide array binding signal intensity: 40.2
ScBem1-D1
  SPOT peptide array binding signal intensity: 2.5
ScBzz1-D1
  SPOT peptide array binding signal intensity: ≤ 0
ScBzz1-D2
  SPOT peptide array binding signal intensity: 11
ScCyk3
  SPOT peptide array binding signal intensity: ≤ 0
ScFus1
  SPOT peptide array binding signal intensity: ≤ 0
ScHof1
  SPOT peptide array binding signal intensity: 0.75
ScHse1
  SPOT peptide array binding signal intensity: ≤ 0
ScLsb1
  SPOT peptide array binding signal intensity: 9.5
ScLsb2
  SPOT peptide array binding signal intensity: ≤ 0
ScLsb3
  SPOT peptide array binding signal intensity: 1040
ScLsb4
  SPOT peptide array binding signal intensity: 25
ScMyo3
  SPOT peptide array binding signal intensity: ≤ 0
ScMyo5
  SPOT peptide array binding signal intensity: ≤ 0
ScNbp2
  SPOT peptide array binding signal intensity: 3.5
ScPex13
  SPOT peptide array binding signal intensity: 29.5
ScRvs167
  SPOT peptide array binding signal intensity: ≤ 0
ScSho1
  SPOT peptide array binding signal intensity: 16
ScSla1-D1-D2
  SPOT peptide array binding signal intensity: 12
ScSla1-D3
  SPOT peptide array binding signal intensity: ≤ 0
SpAbp1-D1
  SPOT peptide array binding signal intensity: ≤ 0
SpBbc1
  SPOT peptide array binding signal intensity: 3.5
SpBzz1-D1
  SPOT peptide array binding signal intensity: 226

B2: unnamed (peptide)
chain: SKIRPTPRKPSRMAT
CaNbp2
  SPOT peptide array binding signal intensity: 437
CaRvs167
  SPOT peptide array binding signal intensity: 110
CaRvs167-3
  SPOT peptide array binding signal intensity: 23
CaSho1
  SPOT peptide array binding signal intensity: 60
CaSla1-D1-D2
  SPOT peptide array binding signal intensity: 1470
CaSla1-D3
  SPOT peptide array binding signal intensity: 104
ScAbp1
  SPOT peptide array binding signal intensity: 1260
ScBbc1
  SPOT peptide array binding signal intensity: 73.5
ScBem1-D1
  SPOT peptide array binding signal intensity: 14
ScBzz1-D1
  SPOT peptide array binding signal intensity: 32.5
ScBzz1-D2
  SPOT peptide array binding signal intensity: 39
ScCyk3
  SPOT peptide array binding signal intensity: 25
ScFus1
  SPOT peptide array binding signal intensity: 21
ScHof1
  SPOT peptide array binding signal intensity: 10
ScHse1
  SPOT peptide array binding signal intensity: 1130
ScLsb1
  SPOT peptide array binding signal intensity: 328
ScLsb2
  SPOT peptide array binding signal intensity: 3.5
ScLsb3
  SPOT peptide array binding signal intensity: 2130
ScLsb4
  SPOT peptide array binding signal intensity: 117
ScMyo3
  SPOT peptide array binding signal intensity: 0.5
ScMyo5
  SPOT peptide array binding signal intensity: 4
ScNbp2
  SPOT peptide array binding signal intensity: 1100
ScPex13
  SPOT peptide array binding signal intensity: 124
ScRvs167
  SPOT peptide array binding signal intensity: 865
ScSho1
  SPOT peptide array binding signal intensity: 346
ScSla1-D1-D2
  SPOT peptide array binding signal intensity: 2180
ScSla1-D3
  SPOT peptide array binding signal intensity: 202
SpAbp1-D1
  SPOT peptide array binding signal intensity: 1300
SpBbc1
  SPOT peptide array binding signal intensity: 27.5
SpBzz1-D1
  SPOT peptide array binding signal intensity: 284
SpBzz1-D2
  SPOT peptide array binding signal intensity: 1.5
SpCyk3
  SPOT peptide array binding signal intensity: 6
SpHof1
  SPOT peptide array binding signal intensity: 107
SpHof1-2
  SPOT peptide array binding signal intensity: 43
SpHof1-3
  SPOT peptide array binding signal intensity: 235
SpHse1
  SPOT peptide array binding signal intensity: 180
SpLsb1
  SPOT peptide array binding signal intensity: 5
SpLsb4
  SPOT peptide array binding signal intensity: 3850
SpMyo1
  SPOT peptide array binding signal intensity: 9.5
SpNbp2
  SPOT peptide array binding signal intensity: 178
SpPex13
  SPOT peptide array binding signal intensity: 30
SpRvs167
  SPOT peptide array binding signal intensity: 957
SpSla1-D1-D2
  SPOT peptide array binding signal intensity: 33
SpSla1-D3
  SPOT peptide array binding signal intensity: 49.5
